# Test results as given in the supplement of paper PMC6992640.
# ± gives the standard deviation of the averaged measurements.
# Key:
# Assay in all cases: cell viability (% of vehicle); higher = less cytotoxic
# Conditions in all cases: 10 µM; 72 h
# HCI01 = tested on: HCI01 (cells of a triple-negative basal-like breast cancer xenograft)
# HCI03 = tested on: HCI03 (cells of an ER-positive luminal breast cancer xenograft)
# HCI09 = tested on: HCI09 (cells of a triple-negative luminal androgen receptor type breast cancer xenograft)
# HCI11 = tested on: HCI11 (cells of an ER-positive luminal breast cancer xenograft)
# HCI13 = tested on: HCI13 (cells of an ER-positive luminal breast cancer xenograft)
# HCI16 = tested on: HCI16 (cells of a triple-negative basal-like breast cancer xenograft)
# UCD52 = tested on: UCD52 (cells of a triple-negative basal-like breast cancer xenograft)
# WHIM2 = tested on: WHIM2 (cells of a triple-negative basal-like breast cancer xenograft)
# WHIM30 = tested on: WHIM30 (cells of a triple-negative basal-like breast cancer xenograft)
# 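Further: PDX cells carrying CMV promoter-driven luciferase, viability read as total photon flux per second by IVIS imaging following D-luciferin, vehicle control 0.1% DMSO.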
Structure (SMILES),cell viability (HCI01),cell viability (HCI03),cell viability (HCI09),cell viability (HCI11),cell viability (HCI13),cell viability (HCI16),cell viability (UCD52),cell viability (WHIM2),cell viability (WHIM30)
CC(=O)NCC1CN(c2ccc(N3CCOCC3)c(F)c2)C(=O)O1 (stereo not drawn) [Linezolid],99.5 ± 2.9,108,93.8 ± 5.2,103,98.1 ± 3,110,81 ± 12,80.7 ± 1.3,137 ± 14
Cc1cc(C)c2c(c1)C(N(Cc1cc(C(F)(F)F)cc(C(F)(F)F)c1)c1nnn(C)n1)CCCN2CC1CCC(C(=O)O)CC1 (stereo not drawn),41.2 ± 16,135,61.9 ± 53,98.5,51.4 ± 8.7,139,119 ± 2.1,91.8 ± 4.9,110 ± 6.3
CC1(C)SC2C(NC(=O)C(N)c3ccc(O)cc3)C(=O)N2C1C(=O)O (stereo not drawn) [Amoxicillin],123 ± 28,112,103 ± 4.6,112,141 ± 17,120,84.9 ± 12,138 ± 44,102 ± 10
COc1ccc(CC2c3cc(OC)c(OC)cc3CC[N+]2(C)CCC(=O)OCCCCCOC(=O)CC[N+]2(C)CCc3cc(OC)c(OC)cc3C2Cc2ccc(OC)c(OC)c2)cc1OC.O=S(=O)([O-])c1ccccc1.O=S(=O)([O-])c1ccccc1 (stereo not drawn) [Atracurium Besylate],187 ± 100,110,87.1 ± 58,81,80.1 ± 19,145,126 ± 2.7,71.5 ± 12,97.1 ± 7
CCC1OC(=O)C(C)C(OC2CC(C)(OC)C(O)C(C)O2)C(C)C(OC2OC(C)CC(N(C)C)C2O)C(C)(OC)CC(C)C(=O)C(C)C(O)C1(C)O (stereo not drawn) [Clarithromycin],112 ± 5.1,137,94.7 ± 19,116,125 ± 11,96.6,95.5 ± 8.8,104 ± 10,113 ± 22
O=C1OC(C(O)CO)C(O)=C1O (stereo not drawn) [Vitamin C],76.9 ± 31,111,93.6 ± 11,84.3,90 ± 12,108,75 ± 3.8,113 ± 34,135 ± 5.2
Cc1cc(C#N)cc(C)c1Oc1nc(Nc2ccc(C#N)cc2)nc(N)c1Br [Etravirine (TMC125)],107 ± 6.5,127,91.9 ± 4.6,93.4,86.559 ± 0.026,109,99.3 ± 18,92.3 ± 3.6,137.8 ± 0.96
Nc1ccc(S(N)(=O)=O)cc1 [Sulfanilamide],106 ± 25,127,97.7 ± 18,83.1,164 ± 9.1,120,94.6 ± 8.7,105 ± 7.5,140 ± 13
CCNC1(C(N)=O)CCN(c2ncnc3c2nc(-c2ccccc2Cl)n3-c2ccc(Cl)cc2)CC1.Cl,83 ± 14,86,39.3 ± 16,75,81 ± 13,92.1,63.4 ± 1.6,89.6 ± 5.2,109 ± 9.3
CO/N=C(\C(=O)N[C@@H]1C(=O)N2C(C(=O)[O-])=C(COC(C)=O)CS[C@H]12)c1csc(N)n1.[Na+] [Cefotaxime (sodium salt)],94.8 ± 14,121,105 ± 3.7,74.9,155 ± 13,107,116.5 ± 0.35,99.12 ± 0.99,136.3 ± 0.17
Cc1ccc(NC(=O)c2ccc(CN3CCN(C)CC3)cc2)cc1Nc1nccc(-c2cccnc2)n1 [Imatinib (STI571)],87.1 ± 42,156,86.31 ± 0.75,89.4,108 ± 5.6,98.9,89.2 ± 1.7,91.7 ± 19,104 ± 12
O=C(O)CSCC(=O)NC1CCSC1=O (stereo not drawn) [Erdosteine],105 ± 12,125,108 ± 27,108,87.3 ± 5.8,134,94.1 ± 8.3,119 ± 33,177 ± 44
CCOc1nc2cccc(C(=O)O)c2n1Cc1ccc(-c2ccccc2-c2nn[nH]n2)cc1 [Candesartan],98 ± 5.4,122,93.6 ± 2.2,101,127.9 ± 1.2,109,82.15 ± 0.28,85.9 ± 7.9,112 ± 23
Brc1c(NC2=NCCN2)ccc2nccnc12.O=C(O)C(O)C(O)C(=O)O [Brimonidine Tartrate],123 ± 9.2,125,78 ± 4.6,89.9,88.5 ± 4.5,124,90.8 ± 10,125 ± 25,98.4 ± 1.3
Nc1[nH]c(=O)ncc1F [Flucytosine],106 ± 1.6,137,94.7 ± 12,93.1,135 ± 4.5,94.7,81.4 ± 1.5,93.72 ± 0.49,82.1 ± 1.3
Cc1ccc(C2OC(CO)C(O)C(O)C2O)cc1Cc1ccc(-c2ccc(F)cc2)s1 (stereo not drawn) [Canagliflozin],114 ± 6.5,150,55.8 ± 27,108,77.3 ± 21,124,76 ± 9.2,65.5 ± 51,110 ± 5.9
Nc1nc(Cl)nc2c1ncn2C1CC(O)C(CO)O1 (stereo not drawn) [Cladribine],95.8 ± 7.4,118,94.6 ± 26,104,128 ± 34,58.3,110 ± 15,106 ± 34,78.8 ± 8.9
CC(C)(C)NC(=O)C1CCC2C3CCC4NC(=O)C=CC4(C)C3CCC12C (stereo not drawn) [Finasteride],136 ± 20,115,103 ± 8.5,125,96.2 ± 4.9,99.8,81.1 ± 1.1,94 ± 1.5,156 ± 18
COc1cc(C=CC(=O)CC(=O)C=Cc2ccc(O)c(OC)c2)ccc1O [Curcumin],94.5 ± 54,135,69.3 ± 40,51,98.4 ± 44,110,127 ± 22,145 ± 53,197 ± 9.6

Structure (SMILES),cell viability (HCI01),cell viability (HCI03),cell viability (HCI09),cell viability (HCI11),cell viability (HCI13),cell viability (HCI16),cell viability (UCD52),cell viability (WHIM2),cell viability (WHIM30)
Cc1nnc(NS(=O)(=O)c2ccc(N)cc2)s1 [Sulfamethizole],102 ± 17,119,91.2 ± 4.5,87,89.2 ± 14,114,81.2 ± 3.9,91.3 ± 4.2,88.3 ± 5
CCN1CCCC1CNC(=O)c1cc(S(=O)(=O)CC)c(N)cc1OC (stereo not drawn) [Amisulpride],189 ± 32,126,108 ± 14,100,82.7 ± 0.84,159,116 ± 15,122 ± 4,139 ± 2.1
CN(CCOc1ccc(CC2SC(=O)NC2=O)cc1)c1ccccn1 (stereo not drawn) [Rosiglitazone],176 ± 35,162,129 ± 33,153,189 ± 26,142,124 ± 10,174 ± 17,199 ± 3.1
CNCC(O)C(O)C(O)C(O)CO (stereo not drawn) [Meglumine],80.2 ± 19,93.4,97.6 ± 1.5,74.4,142 ± 11,110,78.3 ± 1.6,85.9 ± 25,133 ± 5.2
Cl.Cl.OCCOCCN1CCN(C(c2ccccc2)c2ccc(Cl)cc2)CC1 (stereo not drawn) [Hydroxyzine 2HCl],169 ± 3.3,99.9,112 ± 5.6,117,85.42 ± 0.6,128,76.48 ± 0.64,97.2 ± 2.3,140 ± 23
CC(=O)O[C@H]1C[C@@]2(C)[C@@H](C[C@@H](O)[C@H]3[C@@]4(C)CC[C@@H](O)[C@@H](C)[C@@H]4CC[C@@]32C)/C1=C(\CCC=C(C)C)C(=O)[O-].[Na+] [Fusidic Acid (sodium salt)],97.1 ± 30,116,112 ± 21,81.6,129 ± 2.5,121,111 ± 3.2,88.3 ± 15,149 ± 19
CCN(CC)CCNC(=O)c1cc(Cl)c(N)cc1OC [Metoclopramide],112 ± 6.5,107,90.8 ± 17,94.6,121 ± 10,72.6,98.01 ± 0.093,88.4 ± 2.2,113 ± 27
CC(O)C1C(=O)N2C(C(=O)OCOC(=O)C(C)(C)C)=C(SC3CN(C4=NCCS4)C3)C(C)C12 (stereo not drawn) [Tebipenempivoxil],130 ± 21,110,142 ± 85,115,101 ± 34,89.7,97.2 ± 11,112 ± 53,133 ± 17
Cc1ccccc1C(=O)Nc1ccc(C(=O)N2CCCC(O)c3cc(Cl)ccc32)c(C)c1 (stereo not drawn) [Tolvaptan],97.7 ± 38,138,80.4 ± 7.1,85.9,101 ± 5,159,89 ± 4.9,92.5 ± 19,157 ± 8.1
CC(C)(Oc1ccc(Cl)cc1)C(=O)O [Clofibric Acid],109 ± 22,119,79.6 ± 22,99.3,94.8 ± 9.6,97.8,81.1 ± 14,93.3 ± 20,109.5 ± 0.67
O=C(CCCN1CCC(O)(c2ccc(Cl)cc2)CC1)c1ccc(F)cc1 [Haloperidol],63.3 ± 37,102,86.1 ± 10,90,89.6 ± 9.9,117,61.6 ± 2.5,90.8 ± 36,121 ± 8.7
CCCCC(=O)N(Cc1ccc(-c2ccccc2-c2nnn[nH]2)cc1)[C@H](C(=O)O)C(C)C.CCOC(=O)[C@H](C)C[C@@H](Cc1ccc(-c2ccccc2)cc1)NC(=O)CCC(=O)O,98.1 ± 17,141,95.6 ± 18,92.9,87.9 ± 5.7,112,95.1 ± 8.6,93.4 ± 8.2,131 ± 11
CNCC(O)c1ccc(O)c(O)c1 [L-Adrenaline],131 ± 58,137,142 ± 37,110,121 ± 32,138,112 ± 15,102 ± 7.6,162 ± 8.5
CN(C)C(CCOc1cccc2ccccc12)c1ccccc1.Cl (stereo not drawn) [Dapoxetine HCl],87.4 ± 15,79.4,96.9 ± 11,74.2,95.1 ± 13,70,47.9 ± 5.3,65.2 ± 12,98.4 ± 1.4
CC(C)(C)NCC(O)COc1nsnc1N1CCOCC1.O=C(O)C=CC(=O)O (stereo not drawn) [Timolol Maleate],115.9 ± 0.17,116,106 ± 5.1,107,89.5 ± 12,120,96.4 ± 1.9,93.1 ± 15,112 ± 6.8
CCC1OC(=O)CC(O)C(C)C(OC2OC(C)C(O)C(N(C)C)C2O)C(CCN2CC(C)CC(C)C2)CC(C)C(=O)C=CC(C)=CC1COC1OC(C)C(O)C(OC)C1OC (stereo not drawn) [Tilmicosin],89.4 ± 32,116,82 ± 4.8,80.9,99.5 ± 6.4,102,77.7 ± 9.9,84.1 ± 3.9,97 ± 10
CC(NC(=O)Cc1cc(F)cc(F)c1)C(=O)NC(C(=O)OC(C)(C)C)c1ccccc1 (stereo not drawn),111 ± 14,115,64.1 ± 6.3,104,116 ± 9.7,130,60.1 ± 2.1,74.18 ± 0.26,123 ± 25
CN(C)C(=O)COC(=O)Cc1ccc(OC(=O)c2ccc(N=C(N)N)cc2)cc1.CS(=O)(=O)O [Camostat Mesilate],105 ± 24,133,85.2 ± 6.6,70.7,109 ± 5.7,112,99.8 ± 6.7,108 ± 5.9,110 ± 5.2
